# Measured values from PubChem BioAssay (EPA / NIEHS).
# Calls of active or inactive are those of the source. How the source made its calls: active means hit-call score of the fitted dose curve at least 0.9, where 1 is the maximum; inactive means score below 0.9.
# Read-out: Monokine induced gamma interferon (MIG), CXCL9 (gene 4283)
# Assay: BSK_CASM3C_MIG: BioMAP Diversity Plus: CASM3C Assay for Monokine induced gamma interferon (MIG) Biomarker Activity (AID 2283048);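 further: MIG protein level measured by ELISA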
# Conditions: primary human coronary artery smooth muscle cells; actives raise or lower the signal
SMILES,outcome,AC50
CCn1c2ccccc2c2cc(N)ccc21,inactive,–
Cc1ccc(Nc2ccc(O)c3c2C(=O)c2ccccc2C3=O)cc1,inactive,–
Cc1ccc(O)c(C(C)(C)C)c1,–,33.2 µM (active)
CCCCCCCCCCCCCCCCCC(=O)OCC(CC)CCCC (stereo not given),inactive,–
CCCCC(CC)COCCC#N (stereo not given),inactive,–
C[C@H]1C[C@@H]2[C@H]([C@@H](O)C[C@@]3(C)[C@H]2CC[C@]3(O)C(=O)CO)[C@@]2(C)C=CC(=O)C=C12,inactive,–
O=P(c1ccccc1)(c1ccccc1)c1ccccc1,inactive,–
CC(C)Oc1ccccc1O,inactive,–
CC(=O)/C=C/C1=C(C)CCCC1(C)C,inactive,–
CC[Si](OC(C)=O)(OC(C)=O)OC(C)=O,inactive,–
CNC[C@H](O)c1cccc(O)c1,inactive,–
O=[N+]([O-])c1cc(C(F)(F)F)ccc1Cl,inactive,–
CCCCCCCCCC=O,inactive,–
COc1cc(C=O)ccc1OC(=O)C(C)C,inactive,–
Nc1cc([N+](=O)[O-])ccc1O,inactive,–
CCc1c(C)cc(N)c(CC)c1N,inactive,–
C=C(C)C(=O)O[C@H]1C[C@@H]2CC[C@@]1(C)C2(C)C,–,27.1 µM (active)
CC(=O)O[C@]1(C(C)=O)CC[C@H]2[C@@H]3C[C@H](C)C4=CC(=O)CC[C@]4(C)[C@H]3CC[C@@]21C,inactive,–
CC1COc2ccccc2N1C(=O)C(Cl)Cl (stereo not given),inactive,–
CC(C)(COC(=O)c1ccccc1)COC(=O)c1ccccc1,inactive,–
CC(C)c1ccc(C(C)C)cc1,–,31.3 µM (active)
CCC(=O)OCc1ccccc1,inactive,–
CC(=O)OCCC(C)CC(C)(C)C (stereo not given),inactive,–
CC1CCC(C(C)CS)CC1S (stereo not given),–,36.5 µM (active)
CC(=O)[C@H]1CC[C@H]2[C@@H]3CC=C4C[C@@H](O)CC[C@]4(C)[C@H]3CC[C@]12C,inactive,–

# Read-out: serum amyloid A (SAA), SAA1 (gene 6288)
# Assay: BSK_CASM3C_SAA: BioMAP Diversity Plus: CASM3C Assay for serum amyloid A (SAA) Biomarker Activity (AID 2283049);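 further: SAA protein level quantified by ELISA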
# Conditions: primary human coronary artery smooth muscle cells; actives raise or lower the signal
SMILES,outcome,AC50
CCn1c2ccccc2c2cc(N)ccc21,inactive,–
Cc1ccc(Nc2ccc(O)c3c2C(=O)c2ccccc2C3=O)cc1,inactive,–
Cc1ccc(O)c(C(C)(C)C)c1,inactive,–
CCCCCCCCCCCCCCCCCC(=O)OCC(CC)CCCC (stereo not given),inactive,–
CCCCC(CC)COCCC#N (stereo not given),inactive,–
C[C@H]1C[C@@H]2[C@H]([C@@H](O)C[C@@]3(C)[C@H]2CC[C@]3(O)C(=O)CO)[C@@]2(C)C=CC(=O)C=C12,–,0.15 µM (active)
O=P(c1ccccc1)(c1ccccc1)c1ccccc1,inactive,–
CC(C)Oc1ccccc1O,inactive,–
CC(=O)/C=C/C1=C(C)CCCC1(C)C,inactive,–
CC[Si](OC(C)=O)(OC(C)=O)OC(C)=O,inactive,–
CNC[C@H](O)c1cccc(O)c1,inactive,–
O=[N+]([O-])c1cc(C(F)(F)F)ccc1Cl,inactive,–
CCCCCCCCCC=O,inactive,–
COc1cc(C=O)ccc1OC(=O)C(C)C,inactive,–
Nc1cc([N+](=O)[O-])ccc1O,inactive,–
CCc1c(C)cc(N)c(CC)c1N,inactive,–
C=C(C)C(=O)O[C@H]1C[C@@H]2CC[C@@]1(C)C2(C)C,inactive,–
CC(=O)O[C@]1(C(C)=O)CC[C@H]2[C@@H]3C[C@H](C)C4=CC(=O)CC[C@]4(C)[C@H]3CC[C@@]21C,–,0.0082 µM (active)
CC1COc2ccccc2N1C(=O)C(Cl)Cl (stereo not given),inactive,–
CC(C)(COC(=O)c1ccccc1)COC(=O)c1ccccc1,inactive,–
CC(C)c1ccc(C(C)C)cc1,inactive,–
CCC(=O)OCc1ccccc1,inactive,–
CC(=O)OCCC(C)CC(C)(C)C (stereo not given),inactive,–
CC1CCC(C(C)CS)CC1S (stereo not given),–,20 µM (active)
CC(=O)[C@H]1CC[C@H]2[C@@H]3CC=C4C[C@@H](O)CC[C@]4(C)[C@H]3CC[C@]12C,inactive,–

# Read-out: not listed separately
# Assay: BSK_CASM3C_SRB: Viability Assessment in the BioMAP Diversity Plus: CASM3C Assay (AID 2283050);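 further: total protein by SRB staining as cytotoxicity measure in parallel cultures; cells exposed to compound for 24 h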
# Conditions: primary human coronary artery smooth muscle cells
SMILES,outcome,AC50
CCn1c2ccccc2c2cc(N)ccc21,inactive,–
Cc1ccc(Nc2ccc(O)c3c2C(=O)c2ccccc2C3=O)cc1,inactive,–
Cc1ccc(O)c(C(C)(C)C)c1,–,24.6 µM (active)
CCCCCCCCCCCCCCCCCC(=O)OCC(CC)CCCC (stereo not given),inactive,–
CCCCC(CC)COCCC#N (stereo not given),inactive,–
C[C@H]1C[C@@H]2[C@H]([C@@H](O)C[C@@]3(C)[C@H]2CC[C@]3(O)C(=O)CO)[C@@]2(C)C=CC(=O)C=C12,inactive,–
O=P(c1ccccc1)(c1ccccc1)c1ccccc1,inactive,–
CC(C)Oc1ccccc1O,inactive,–
CC(=O)/C=C/C1=C(C)CCCC1(C)C,inactive,–
CC[Si](OC(C)=O)(OC(C)=O)OC(C)=O,inactive,–
CNC[C@H](O)c1cccc(O)c1,inactive,–
O=[N+]([O-])c1cc(C(F)(F)F)ccc1Cl,inactive,–
CCCCCCCCCC=O,inactive,–
COc1cc(C=O)ccc1OC(=O)C(C)C,inactive,–
Nc1cc([N+](=O)[O-])ccc1O,inactive,–
CCc1c(C)cc(N)c(CC)c1N,inactive,–
C=C(C)C(=O)O[C@H]1C[C@@H]2CC[C@@]1(C)C2(C)C,–,13.2 µM (active)
CC(=O)O[C@]1(C(C)=O)CC[C@H]2[C@@H]3C[C@H](C)C4=CC(=O)CC[C@]4(C)[C@H]3CC[C@@]21C,inactive,–
CC1COc2ccccc2N1C(=O)C(Cl)Cl (stereo not given),–,5.64 µM (active)
CC(C)(COC(=O)c1ccccc1)COC(=O)c1ccccc1,inactive,–
CC(C)c1ccc(C(C)C)cc1,–,30.6 µM (active)
CCC(=O)OCc1ccccc1,inactive,–
CC(=O)OCCC(C)CC(C)(C)C (stereo not given),inactive,–
CC1CCC(C(C)CS)CC1S (stereo not given),–,29.7 µM (active)
CC(=O)[C@H]1CC[C@H]2[C@@H]3CC=C4C[C@@H](O)CC[C@]4(C)[C@H]3CC[C@]12C,inactive,–
